Source: PubChem BioAssay
AHR activator = AHR activators, primary screen, cell-based, luminescence, luciferase reporter, human | Aryl hydrocarbon receptor (Homo sapiens), P35869 | 320,000 tested, 2.5% active | AHR-responsive luciferase reporter cells | activation, % at 5 µM | AID 2796, 2010; in the data active = activation above about 47%;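 note: 0% = vehicle wells and 100% = reference agonist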
Target sequence (P35869 whole entry, looked up): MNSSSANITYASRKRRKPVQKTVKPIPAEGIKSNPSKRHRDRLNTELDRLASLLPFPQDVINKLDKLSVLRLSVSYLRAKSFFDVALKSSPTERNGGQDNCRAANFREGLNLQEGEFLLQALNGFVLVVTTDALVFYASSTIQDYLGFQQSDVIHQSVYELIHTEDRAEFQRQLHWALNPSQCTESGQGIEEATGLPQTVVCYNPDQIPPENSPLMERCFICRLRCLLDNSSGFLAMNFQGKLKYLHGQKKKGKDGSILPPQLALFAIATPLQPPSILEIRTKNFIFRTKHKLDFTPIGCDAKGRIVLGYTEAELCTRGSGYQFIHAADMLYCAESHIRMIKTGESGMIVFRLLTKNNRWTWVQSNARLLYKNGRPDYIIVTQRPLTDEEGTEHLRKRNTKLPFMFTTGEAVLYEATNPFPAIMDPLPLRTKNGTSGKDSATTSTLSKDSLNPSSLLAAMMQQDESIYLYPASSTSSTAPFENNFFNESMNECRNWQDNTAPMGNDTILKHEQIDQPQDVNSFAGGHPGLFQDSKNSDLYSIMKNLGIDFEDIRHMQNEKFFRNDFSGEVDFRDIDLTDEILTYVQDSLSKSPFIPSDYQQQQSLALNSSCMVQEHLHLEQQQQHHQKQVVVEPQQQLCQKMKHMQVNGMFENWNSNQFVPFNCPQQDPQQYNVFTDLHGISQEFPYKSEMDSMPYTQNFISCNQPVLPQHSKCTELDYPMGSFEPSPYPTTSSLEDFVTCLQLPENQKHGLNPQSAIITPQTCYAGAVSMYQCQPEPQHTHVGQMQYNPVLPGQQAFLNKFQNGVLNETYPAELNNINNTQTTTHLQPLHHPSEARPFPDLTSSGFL
HSF-1 act = HSF-1 activators, primary screen, NIH3T3-HGL cells, MG132 stress, luminescence, single point; AID 504408, 2011; 300,000 tested, 1.7% active; NIH3T3-HGL HSF-1 luciferase reporter, 8 h; 100% = twice DMSO control signal; activation, % at 9 µM;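 active = mean replicate activation of at least 50% with a set share of replicates each reaching 50%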;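 note: 0% = median of the neutral control wells and 100% = twice that signal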
GAA850 FXN act = FXN promoter activators, primary screen, cell-based, luciferase luminescence, HEK293 lucGAA850. 360,000 tested, 0.56% active. AID 540364, 2011. HEK293 lucGAA850 FXN promoter luciferase reporter, 24 h; percent of 10 µM SAHA response. activation, % at 6 µM;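 active = activation above the average of all compounds screened plus 3 SD, cutoff fixed separately per campaign, cut at about 7.5% in these data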;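 note: 0% = DMSO wells and 100% = 10 µM SAHA wells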
HSF1 inh = HSF1 inhibitors in luciferase reporter cells, primary screen, cell-based, NIH3T3, luminescence; 300,000 tested, 0.77% active; activity change, negative = inhibition, % at 7.5 µM (by protocol); NIH3T3-HGL HSE-luciferase, MG132-induced, luminescence 8 h; hits give low values;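 active = more than half of replicate wells show activity change below -50%, luminescence cut by over half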;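 note: luciferase reports HSF-1 transcriptional activity via heat shock element; 0% = median of DMSO wells and -100% = zero luminescence signal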
An asterisk follows results filed as active; ? = inconclusive; nt = no result given. This is a sample that favours compounds with a hit; in the whole collection about 4.6% have one here.

SMILES	AHR activator	HSF-1 act	GAA850 FXN act	HSF1 inh
Cc1cccc(N2CCN(C(=O)c3cc4c(=O)n(C)c5ccccc5c4n3C)CC2)c1C	2.2	12.8	-0.1	-1.2
Cc1ccc(C(=O)NNC(=O)CCn2nnc3ccccc32)cc1	1.5	-1.6	0.9	-5.9
Cc1ccnc(SCc2ccc([N+](=O)[O-])cc2)n1	-1.6	-1.7	2.4	5.2
Cc1ccc(C(=O)O)cc1NCc1cccnc1	nt	nt	0.4	nt
Cn1c(CNc2ccccc2O)nc2ccccc21	76.5*	80.3*	2.7	39.8
O=C(NCCc1ccccc1)Nc1ccc2c(c1)OCO2	70.6*	62.2*	2.2	26.0
CC(/C=C/c1ccc2c(c1)OCO2)=N/NC(=O)c1ccncc1	23.9	-76.5	0.3	-70.5*
c1ccc(-c2noc(-c3ccccc3-c3ccccc3)n2)cc1	61.8*	-15.8	-0.2	0.8
COc1cccc(C=O)c1OCCCOc1cccc2cccnc12	10.0	53.4*	3.7	42.8
N/C(=N\OC(=O)c1ccc(Cl)cc1Cl)c1ccncc1	0.7	?	5.9	20.2
O=C(Nc1cccc(C(=O)Nc2ccccc2C(=O)O)c1)c1cccc(Cl)c1	-1.4	-7.4	0.1	0.4
O=C(/C=C/c1ccc2c(c1)OCO2)Nc1ccc(Cl)cn1	8.8	84.8*	3.1	35.9
Nc1nc(NCC2CCCO2)nc(Nc2ccc(F)cc2)c1[N+](=O)[O-] (configuration not stated)	75.7*	10.6	2.4	0.5
CCCn1c(NC(=O)CCNC(=O)c2ccccc2Cl)nc2ccccc21	-0.2	nt	1.7	nt
CC1CC(C)CN(S(=O)(=O)c2ccc(C(=O)NCc3ccco3)cc2)C1 (configuration not stated)	0.9	2.7	-0.6	3.1
CC(=O)c1cc2c(cc1NC(=O)CSc1nc3ccccc3o1)OCO2	17.1	85.8*	-3.8	50.9
CCCCNC(=O)CNC(=S)N(Cc1ccccc1)Cc1cccs1	5.1	-78.6	-0.7	-71.3*
CCOC(=O)N1CCC(NC(=O)C2CCCN(c3nc4ccccc4o3)C2)CC1 (configuration not stated)	-2.8	24.6	0.8	10.0
COc1ccccc1S(=O)(=O)Cc1ccc(C(=O)NCC(OC)OC)o1	-0.4	1.9	-0.1	-8.7
Cc1cccn2c(/C=N/OCc3ccc(F)cc3)c(-c3ccc(Cl)cc3)nc12	12.1	0.9	-2.7	1.9
O=C(Nc1ccc2c(c1)OCO2)C(c1ccccc1)N1CCN(C(=O)c2ccco2)CC1 (configuration not stated)	9.5	-0.9	0.2	4.4
NC(=O)c1ccsc1NC(=O)CN1C(=O)C2CC=CCC2C1=O (configuration not stated)	0.4	13.8	1.2	-7.7
COc1ccc(C(=O)CC(=O)C(=O)Nc2ccc(OC)c(Cl)c2)cc1	0.9	38.8	0.3	15.6
CCOc1ccc(Cl)cc1CSc1n[nH]c(CC)n1	29.9	-12.3	0.0	2.4
COc1ccc(OC)c2sc(N3CCc4ccccc4C3)nc12	7.0	127.8*	5.0	100.4
SMILES	AHR activator	HSF-1 act	GAA850 FXN act	HSF1 inh
Cc1ccc(-c2csc(N(CC3CCCO3)C(=O)c3ccco3)n2)cc1 (configuration not stated)	50.6*	38.9	1.6	10.8
CCC(COC)NC(=O)CCc1nnc(Cc2cccc(C(F)(F)F)c2)o1 (configuration not stated)	4.4	54.2*	2.1	39.3
O=C(Nc1ccc(Br)cn1)c1cccc2ccccc12	70.0*	-2.1	-2.8	6.0
CN1CCC(N(C)C(=S)Nc2ccc(F)cc2)CC1	7.1	-18.5	-0.1	-0.7
Cn1ncc([N+](=O)[O-])c1C(=O)Nc1ccccc1Cl	4.8	-76.8	0.4	-72.9*
COc1cc2c(cc1OC)CN(c1ccc(F)cc1[N+](=O)[O-])CC2	59.1*	26.9	6.1	46.8
Oc1[nH]c2ccccc2c1N=NC(=S)N1CCOCC1	0.1	87.4*	-1.0	56.3
CCCc1ccc(OCc2ccc(C(=O)NN)o2)c(OC)c1	55.6*	37.2	2.1	22.3
CN(C)S(=O)(=O)Oc1ccsc1C(=O)Nc1cccc(Cl)c1	22.1	12.2	-0.1	-1.2
